Source: PubChem BioAssay AID1531 (NMMLSC, 2009)
The campaign covered roughly 290,000 compounds. About 3,300 (1.1%) were called active. No stated cut-off is given here; in the data, active means binding response below about 67% or above about 130%; inconclusive means no clear call, values can overlap the other calls; inactive means in between. What follows is part of a selection rich in actives, with near analogues and random picks from the rest.

Target: Mitogen-activated protein kinase kinase kinase 2 (Homo sapiens) (UniProt Q9Y2U5)
Assay: wildtype MEKK2 PB1-MEK5 interaction, increase or decrease – biochemical, multiplex bead flow cytometry, Alexa488-MEK5, primary screen (AID 1531)
Conditions: Alexa488-MEK5 binding to MEKK2 WT, at 10 µM, actives lie on both sides

| Structure (SMILES) | binding response (% of control) |
| --- | --- |
| CCCCc1nnc(NC(=O)CSc2nc(C)cc(=O)[nH]2)s1 | 99% (inactive) |
| COc1ccc(-c2ccc(CNCCCN3CCOCC3)o2)cc1Cl | 106% (inactive) |
| CCc1cccc(CC)c1NC(=S)NCc1ccc2[nH]c(C)cc2c1 | 102% (inactive) |
| O=C(CN1CCCCCC1)Nc1ccc(S(=O)(=O)N2CCCCC2)cc1 | 100% (inactive) |
| O=C(O)C1CCN(c2ccc([N+](=O)[O-])cc2[N+](=O)[O-])CC1 | 46% [inhibitor] (active) |
| COc1ccc(C(=O)N2CCCCC2C(=O)Nc2ccc(-n3nc(C)cc3C)cc2)o1 (stereo unspecified) | 107% (inactive) |
| Cc1ccc(N2C(=O)CC(N3CCSCC3)C2=O)c(C)c1 (stereo unspecified) | 62% [inhibitor] (active) |
| CCc1ccc(S(=O)(=O)Nc2cc3c(cc2N2CCCCC2)n(C)c(=O)c(=O)n3C)cc1 | 101% (inactive) |
| Cc1ccccc1NC(=O)NCC1CCN(Cc2cccc(Cl)c2)CC1 | 104% (inactive) |
| O=C(CN1C(=O)c2cccnc2Oc2ccc(Cl)cc21)NCCc1ccccc1 | 101% (inactive) |
| CCn1c(-c2cc(OC)ccc2OC)csc1=Nc1c(C)n(C)n(-c2ccccc2)c1=O | 107% (inactive) |
| CCOCCCn1c(SCC(=O)Nc2cc(OC)ccc2OC)nc2ccccc2c1=O | 105% (inactive) |
| C=CCN1C=C2C(=O)C(C)(OC(=O)CCc3ccccc3)C(=O)C=C2C=C1c1ccc(C#N)cc1 (stereo unspecified) | 142% (active) |
| O=S(=O)(c1ccccc1)c1nc(Cc2ccccc2)oc1N1CCOCC1 | 102% (inactive) |
| COC(=O)C(C)n1cnc2c(nnn2-c2cccc(Cl)c2)c1=O (stereo unspecified) | 106% (inactive) |
| CN1C(=O)/C(=C/c2ccc(C(=O)NC3CCCC3)cc2)Oc2ccccc21 | 99% (inactive) |
| CC1CCC2CCCCC2N1C(=O)c1cc([N+](=O)[O-])cc([N+](=O)[O-])c1 (stereo unspecified) | 97% (inactive) |
| CC1CN(C(=O)CCC(=O)NC2CCN(Cc3ccccc3)CC2)c2ccccc2O1 (stereo unspecified) | 107% (inactive) |
| CC(=O)Nc1ccc(S(=O)(=O)Nc2nccc(/C=C/c3ccccc3F)n2)cc1 | -6% (active) |
| O=C(CSc1ccc(-c2ccccn2)nn1)Nc1ccccc1 | 110% (inactive) |
| CS(=O)(=O)N(CC(=O)N1CCCCCC1)c1cccc(Cl)c1Cl | 108% (inactive) |
| O=C(CCn1c(=O)[nH]c2ccccc2c1=O)NCCCN1CCN(c2cccc(Cl)c2)CC1 | 108% (inactive) |
| Cc1ccc(S(=O)(=O)NC2CCCCCC2)cc1C(N)=O | 99% (inactive) |
| Cc1cccc(CN2CCC(CNC(=O)Nc3ccc(F)c(Cl)c3)CC2)c1 | 139% (active) |

| Structure (SMILES) | binding response (% of control) |
| --- | --- |
| CCOc1ccccc1N1C(=O)CC(Sc2nccc(C)n2)C1=O (stereo unspecified) | 105% (inactive) |
| CCC(C)(C)NC(=O)C1c2ccccc2Oc2ccccc21 | 97% (inactive) |
| CN(C)CCCn1c(SCc2ccc(Cl)cc2)nnc1-c1ccncc1 | 109% (inactive) |
| O=C(Nc1ccccc1[N+](=O)[O-])C1C(c2ccccc2)=C1c1ccccc1 | 97% (inactive) |
| Cc1noc(C)c1S(=O)(=O)N(C)Cc1ccccc1 | 5% [inhibitor] (active) |
| CCC(=O)c1ccc(OCC(=O)Nc2ccc3nc(C)sc3c2)cc1 | 87% (inactive) |
| CSc1ccccc1NC(=O)c1ccc2c(c1)CCN2S(C)(=O)=O | 106% (inactive) |
| O=C(NC1CCCC1)C(c1c(F)cccc1Cl)N(C(=O)c1csnn1)C1CC1 (stereo unspecified) | 95% (inactive) |
| Nc1nc(Nc2ccccc2)nc(NCCO)c1[N+](=O)[O-] | 98% (inactive) |
| O=C(Nc1cccc(Br)c1)c1ccc2snnc2c1 | 97% (inactive) |
| Cc1ccc2c(c1)N(CC(=O)NCCc1ccc(Cl)cc1)C(=O)c1cccnc1O2 | 98% (inactive) |
| CC(NC(=O)C1CCCN(S(=O)(=O)c2ccc(-n3cnnn3)cc2)C1)c1ccc(F)cc1 (stereo unspecified) | 108% (inactive) |
| CC(C)(C)NCC(O)COc1cccc2[nH]c(=O)[nH]c12 (stereo unspecified) | 113% (inactive) |
| Cc1c(CCOC(=O)c2cc([N+](=O)[O-])ccc2Cl)sc[n+]1CCCCS(=O)(=O)[O-] | 97% (inactive) |
| CC(C)c1ccccc1OCC(O)CN(CC(O)COc1cccc2ccccc12)C(C)C (stereo unspecified) | 181% (active) |
| COc1ccc(CCn2c(NN=C3CCCC3)nc3c2c(=O)[nH]c(=O)n3C)cc1 | 39% [inhibitor] (active) |
| Cc1ccc2nc(N(CCN(C)C)C(=O)C3=COCCO3)sc2c1 | 113% (inactive) |
| COc1ccc(N2CCN(C(=S)Nc3ccc(S(N)(=O)=O)cc3)CC2)cc1 | -9% (active) |
| Cc1ccc(N(CCC(=O)O)S(=O)(=O)c2cccc(C(F)(F)F)c2)cc1 | 4% [inhibitor] (active) |
| O=C(C1CCC(=O)N(C2CC2)C1)N1CCN(c2ccc(Cl)cc2)CC1 (stereo unspecified) | 104% (inactive) |
| Clc1cccc(Cl)c1OCCOCCNCc1ccccc1 | 109% (inactive) |
| Cc1cc(OCC(=O)Nc2c(C)n(C)n(-c3ccccc3)c2=O)ccc1[N+](=O)[O-] | 97% (inactive) |
| O=C(Nc1cccc(-c2cscn2)c1)C1CCN(Cc2ccsc2)CC1 | 112% (inactive) |
| N=c1c2c(-c3ccccc3)c(-c3ccccc3)oc2ncn1Cc1ccco1 | 92% (inactive) |

| Structure (SMILES) | binding response (% of control) |
| --- | --- |
| CC(=O)c1cc(CN2CCC(C(=O)Nc3cccc(-c4cscn4)c3)CC2)cs1 | 116% (inactive) |
| Cc1ccc2c(c1)N(CC(=O)N1CCC(C)CC1)C(=O)c1cccnc1O2 | 103% (inactive) |
| Cc1cccc(NC(=O)c2ccc(S(=O)(=O)N(C)CC3CCCO3)cc2)c1C (stereo unspecified) | 99% (inactive) |
| CC(C)CNS(=O)(=O)c1ccc(C(=O)Nc2ccc3c(c2)OCO3)cc1 | 103% (inactive) |
| COc1ccc(C=C(C#N)C#N)c(CSc2ccccn2)c1 | 103% (inactive) |
| O=C(COC(=O)c1ccc(N2CCCC2=O)cc1)c1ccc(OC(F)F)cc1 | 0% [inhibitor] (active) |
| O=C(CNC(=O)c1ccc(Br)o1)Nc1ccccc1 | 99% (inactive) |
| Cc1cc(C)cc(N(CC(=O)NC2CCCC2)C(=O)CCC(=O)Nc2cc(C)on2)c1 | 96% (inactive) |
| COc1ccc(-c2noc(CNC(=O)C(C)Oc3ccccc3)n2)cc1 (stereo unspecified) | 98% (inactive) |
| O=C1NCC(=O)N(Cc2ccccc2)/C1=C/c1ccccc1 | -4% [inhibitor] (active) |
| CN(C)CC(O)COc1ccc(C(C)(C)c2ccc(OCC(O)CN(C)C)cc2)cc1 (stereo unspecified) | 225% (active) |
| O=C(NC1CCCC1)C1CCN(C(=O)Nc2cccc(Cl)c2)CC1 | 110% (inactive) |
| CCOC(=O)C1CCN(C(=O)COc2cccc3ccccc23)CC1 | 97% (inactive) |
| CCCCn1c(SCC(=O)NCCc2ccc(OC)c(OC)c2)nc2c1c(=O)n(C)c(=O)n2C | -4% [inhibitor] (active) |
| CCOC(=O)c1c(NC(=O)c2ccc(S(=O)(=O)N(C)CC3CCCO3)cc2)sc2c1CC(C)(C)NC2(C)C (stereo unspecified) | 134% (active) |
| Cc1cc2cc(CNC(=O)c3cccs3)ccc2[nH]1 | 55% [inhibitor] (active) |
| COc1ccc(NC(=O)CS(=O)(=O)c2ccccc2)cc1 | 109% (inactive) |
| Cc1cccc(OCC(O)CN2CCN(CCN3C(=O)c4cccc5cccc(c45)C3=O)CC2)c1C (stereo unspecified) | 146% (active) |
| CCc1ccccc1NC(=O)c1ccc2snnc2c1 | 100% (inactive) |
| COc1ccccc1C(C)NC(=O)Cc1ccsc1 (stereo unspecified) | 104% (inactive) |
| C#CCOCCOCCOCCNc1nc(N2CCN(C(=O)C([C@@H](C)CC)n3cc(C(N)COC(=O)C(F)(F)F)nn3)CC2)nc(N2CCN(C(=O)[C@H](Cc3ccc(O)cc3)n3cc(C(N)[C@H](C)CC)nn3)CC2)n1 (stereo partly specified) | 120% (inactive) |
| COc1cccc(C2CC(c3ccccc3)=NN2S(=O)(=O)c2ccccc2)c1OC (stereo unspecified) | 20% [inhibitor] (active) |
| Cc1ccc(CN(C)CC(=O)Nc2cccc([N+](=O)[O-])c2)o1 | 83% (inactive) |
| CCOc1ccc(N=C2SC(C(=O)O)CC(=O)N2C)cc1 (stereo unspecified) | 92% (inactive) |

| Structure (SMILES) | binding response (% of control) |
| --- | --- |
| CC1CCCN(c2ccc(C(=O)NCCc3ccccc3)cn2)C1 (stereo unspecified) | 97% (inactive) |
| C[n+]1cc(-c2ccccc2)oc1-c1ccccc1 | 100% (inactive) |
| COc1cccc2sc(N(CCCN(C)C)C(=O)CCS(=O)(=O)c3ccccc3)nc12 | 105% (inactive) |
| COc1ccc(NC(=O)Cn2nnc(C(=O)NCCc3ccc(OC)c(OC)c3)c2N)cc1 | 2% [inhibitor] (active) |
| COc1ccc(Cl)cc1NC(=O)NCC1CCN(Cc2ccccc2F)CC1 | 118% (inactive) |
| O=C1c2ccccc2S(=O)(=O)c2cc(N3CCN(c4ccccn4)CC3)ccc21 | 97% (inactive) |
| Cc1ccc(-c2nc(-c3ccncc3)no2)c(C)c1 | 104% (inactive) |
| Cc1ccc2c(c1)C1CN(C)CCC1N2C(=S)Nc1ccc(OC(F)F)cc1 (stereo unspecified) | 118% (inactive) |
| Cc1nc2sccn2c(=O)c1S(=O)(=O)NCCc1ccccc1 | 99% (inactive) |
| Cc1noc(C)c1C(=O)OCC(=O)/C=C1\N(C)c2ccccc2C1(C)C | 96% (inactive) |
| Cc1ccc(C)c(CN2CCC(CNC(=O)Nc3ccc(C)c(F)c3)CC2)c1 | 150% (active) |
| Cc1cccc(N2CCN(C(=O)COCc3cc(-c4ccc5c(c4)OCO5)on3)CC2)c1C | 100% (inactive) |
| Cc1noc(C)c1S(=O)(=O)Nc1ccc(C(=O)O)cc1 | 100% (inactive) |
| N=c1c2c(-c3ccccc3)c(-c3ccccc3)n(Cc3ccccc3)c2ncn1CCCO | 155% (active) |
| CCOc1ccc(NC(=O)Nc2ccc(N(C)C(C)=O)cc2)cc1 | 97% (inactive) |
| O=C1/C(=C\c2ccsc2)NC(=S)N1c1ccccc1 | 87% (inactive) |
| COc1cccc(/C=N/Nc2ncc(C(F)(F)F)cc2Cl)c1O | 96% (inactive) |
| Cc1[nH]c2ccccc2c1/C=N/NC(=O)CNC(=O)c1ccc2c(c1)OCO2 | 100% (inactive) |
| CCC(Cc1ccccc1)NS(=O)(=O)c1ccc2c(c1)NC(=O)CS2 (stereo unspecified) | 102% (inactive) |
| CCN(CC)CCC(c1ccc2c(c1)OCO2)c1c(OC)cc(OC)c2c(-c3ccccc3)cc(=O)oc12 (stereo unspecified) | 137% (active) |
| O=C(Nc1cccc(Cl)c1)c1cc(S(=O)(=O)N2CCCCC2)c[nH]1 | 100% (inactive) |
| O=C(CSc1ccc(-c2ccc(Br)cc2)nn1)NCC1CCCO1 (stereo unspecified) | 107% (inactive) |
| COc1ccccc1C(=O)NCc1nnc(SC(C)C(=O)Nc2nccs2)n1C (stereo unspecified) | 105% (inactive) |
| CCOC(=O)/C=C/c1ccc(C(F)(F)F)cc1S(=O)(=O)NC(C)(C)C | 93% (inactive) |
